Results taken from PubChem BioAssay AID493169 (National Center for Advancing Translational Sciences (NCATS), 2011).
Records with an inconclusive call do not appear. Values without a mark were called inactive. Calls come from the whole dose curve; as a rule, active = well fitted inhibition curve with a large enough effect; inconclusive = small, poorly fitted or top-dose-only effect; inactive = flat fitted curve, though single readings scatter.

Assay: CHOP2 Reporter Counterscreen Assay for Inhibitors of Ubiquitin-specific Protease USP2a;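 note: activated enterokinase alone at 50 pM in a cell-free format rather than USP2a or CHOP2; nearly all actives have a fitted effect of over 55% in size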
Conditions: purified enterokinase, fluorogenic substrate, 485/531 nm; series mostly up to 38.3 µM; activity change, negative = inhibition: at the top concentration
Outline: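 Fluorescence (485/531 nm) read 10 min after adding 25nM reporter substrate to 50 pM activated EK preincubated 30 min RT with compound; Tris pH 8.0/CaCl2/CHAPS buffer. Data normalized to buffer-alone inhibition; concentration-response curves fitted.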
% is set by controls: 0 for no effect and ±100 for the full control effect.

Row | SMILES | activity change, negative = inhibition [%]
1 | Cc1ccc(-c2ccc(CCC(=O)O)n2NC(=O)c2cccs2)cc1 | -21.3
2 | Cc1cc(C(=O)CSc2nnc(Nc3ccccc3F)s2)c(C)n1CC1CCCO1 (stereo unspecified) | -1.76
3 | CC(=O)c1ccc(NC(=O)CC(NCCC2=CCCCC2)C(=O)O)cc1 (stereo unspecified) | 2.06
4 | COCc1cc(C)nc(OCC(=O)N/N=C\c2cc(C)n(-c3cccc(C(F)(F)F)c3)c2C)c1C#N | -0.186
5 | CCOc1ccc2nc(NC(=O)Nc3ccccc3)sc2c1 | -4.34
6 | CC(=O)O[C@H]1[C@H](O)[C@H](Oc2c(O)c(C)c3c4c2[C@@H](C)CC[C@@H]4[C@@H](C)C[C@H]3C=C(C)C)O[C@@H](C)[C@H]1O | 0.217
7 | CCC(CO)Oc1cc(NCc2cccc(C)c2)c2ncn(C(C)C)c2c1 (stereo unspecified) | 0.286
8 | CCC1SC2=NC(C)=C(C(=O)OCCOC)C(c3ccc(C(=O)OC)cc3)N2C1=O (stereo unspecified) | 0.0445
9 | COCc1cc(C)nc(SCC[N+](C)(C)CC(=O)Nc2cccc(C(F)(F)F)c2)c1C#N | -16.9
10 | CC(OC(=O)CN(C)S(=O)(=O)c1ccc(Cl)cc1)C(=O)Nc1ccc(N2CCOCC2)cc1 (stereo unspecified) | 1.51
11 | COC(=O)C1CCN(C(=O)COC(=O)CC(NC(N)=O)c2ccc(Cl)cc2)CC1 (stereo unspecified) | 2.03
12 | C=CC[C@H](CC(=O)OC(C)(C)C)C(=O)OC[C@@H]1CCCN1C(=O)[C@H](CC=C)CC(=O)N[C@H](CO)Cc1ccccc1 | -1.71
13 | Cc1ccccc1N=C1NC(=O)CS1 | 2.43
14 | Nc1ccc2nc(-c3ccc(N)c(Cl)c3)[nH]c2c1 | -5.04
15 | CCCc1nc(SCC(N)=O)[nH]c(=O)c1CC | 0.215
16 | Cc1ccc(N2CCN(C(=O)CCc3nc4ccccc4[nH]3)CC2)c(C)c1 | 3.76
